Screening results deposited in PubChem by National Center for Advancing Translational Sciences (NCATS).
Sampled rows, rich in hits. Any-hit rate of the full collection: about 8%.
FMDV antiviral – antivirals against foot and mouth disease virus; FMDV antiviral cell-based qHTS; Potency, µM (titrated, usually from 57.9 µM), for the others: top-dose activity change, negative = inhibition, actives largely listed as inhibitors; 1.2% of 410,000 active; calls by dose curve; tested in HEK293T cells; note: read-out not given here; potency is the fitted concentration of half-maximal effect; % is set by controls: 0 for no effect and ±100 for the full control effect; nearly all actives have a fitted effect of over 45% in size
LASV entry inh – blocks Lassa virus binding to or entry into cells | 1.2% of 300,000 active | Potency, µM (titrated, usually from 37.9 µM), inactives show at the top dose activity change, negative = inhibition, actives largely listed as inhibitors | Lassa virus pseudotype entry inhibition, cell reporter; calls by dose curve; tested in HEK293 cells; note: potency is the fitted concentration of half-maximal effect; % is set by controls: 0 for no effect and ±100 for the full control effect; nearly all actives have a fitted effect of over 50% in size
HCV inh – blocks hepatitis C virus; AID 651820; Potency, µM (doses to about 41.8 µM), for inactives: at the top dose activity change, negative = inhibition, hits mostly inhibitors; Huh7.5.1 HCVcc-Cre infection, luciferase reporter, 44 h; 3.4% of 340,000 active; active = well fitted inhibition curve with a large enough effect; inconclusive = small, poorly fitted or top-dose-only effect, or another doubt; inactive = no such curve, though single readings can be large or run the other way; note: potency is the fitted concentration of half-maximal effect; % is set by controls: 0 for no effect and ±100 for the full control effect
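HCVcc-Cre virus at an moi near 0.5 was added right after compound to cells cultured 4 h from seeding (1,000 cells/well). Luciferase activity was determined 44 h later, 15 min after substrate addition at RT.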
SARS PLP yeast – SARS-CoV PLP inhibition in yeast; S. cerevisiae expressing SARS-CoV PLpro, growth rescue; Potency, µM (highest dose often 32.9 µM), without a hit: top-dose activity, positive = growth rescue, usual class: activators; 0.19% of 330,000 active; AID 485353; calls by dose curve; note: potency is the fitted concentration of half-maximal effect; 0% is about no effect; nearly all actives have a fitted effect of over 55% in size
HCMV inh – inhibitors of human cytomegalovirus. 4.5% of 410,000 active. HFF cells, HCMV-luciferase reporter, 72 h; active compounds read low. activity change, negative = inhibition, % at 57.5 µM; in the data active = activity change below about -60%; inconclusive = no clear call, values can overlap the other calls; inactive = above about -39%; note: % is set by controls: 0 for no effect and ±100 for the full control effect
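Screen run at 2 compound doses on HFFs infected with reporter HCMV, MOI 1 PFU/cell. Luciferase activity from cell lysates at 72 h post infection gave inhibition relative to buffer-only and Salinomycin wells.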
Marburg entry inh – inhibitors of Marburg virus binding or cell entry | Marburg virus pseudotyped entry inhibition, cell reporter | AID 540276 | 1.8% of 300,000 active | Potency, µM (series often up to 37.8 µM), inactives show at the top dose activity change, negative = inhibition, hits mostly inhibitors; calls by dose curve; tested in HEK293 cells; note: potency is the fitted concentration of half-maximal effect; % is set by controls: 0 for no effect and ±100 for the full control effect
Numbers without * were called inactive; [ ] = another dose, or the depositor's remark.

Results for Cc1cc(C)nc(NS(=O)(=O)c2ccc(Br)s2)c1 ?
FMDV antiviral: 103%; HCV inh: -17%; SARS PLP yeast: 14%; HCMV inh: 41

What do the screens show for `COc1ccc([C@@H]2[C@@H](C(=O)N3CCOCC3)CC(=O)N2C(=O)Nc2ccc(C)c(Cl)c2)cc1`?
HCMV inh: 11

What do the screens show for `COC(=O)c1ccc(Sc2nnnn2-c2ccccc2)c([N+](=O)[O-])c1`?
FMDV antiviral: 20µM*; LASV entry inh: inconclusive; HCV inh: 2%; SARS PLP yeast: -14%; HCMV inh: -40; Marburg entry inh: inconclusive

How did C=CCn1c(C)cc(-c2csc(NC(=O)C3CCN(c4ncnc5sc(C)c(C)c45)CC3)n2)c1C do in these assays?
FMDV antiviral: inconclusive; HCV inh: -19%; HCMV inh: 11

How did COc1ccc(CCNc2ncnc3sc(C)cc23)cc1OC do in these assays?
FMDV antiviral: 32µM*; LASV entry inh: inconclusive; HCV inh: 2.2µM*; SARS PLP yeast: -7%; HCMV inh: -70*; Marburg entry inh: inconclusive

What do the screens show for `CCCCN(CC)C(=O)CSc1nc2n[nH]c(C)c2c(=N)n1-c1cccc(Cl)c1`?
FMDV antiviral: inconclusive; LASV entry inh: inconclusive; HCMV inh: -10

Results for c1ccc(OCCCc2nc(-c3ccncc3)no2)cc1 ?
LASV entry inh: 13%; HCV inh: -27%; SARS PLP yeast: -12%; HCMV inh: -6; Marburg entry inh: -23%

How did Oc1ccc(Br)cc1-c1cc(-c2ccc(Cl)cc2)n[nH]1 do in these assays?
FMDV antiviral: -12%; LASV entry inh: -5%; HCV inh: 10µM*; SARS PLP yeast: -10%; HCMV inh: -77*; Marburg entry inh: -22%

What do the screens show for `CC(Oc1ccccc1)C(=O)NNC(=O)c1ccccn1` (stereo not given)?
FMDV antiviral: -10%; LASV entry inh: inconclusive; HCV inh: inconclusive; SARS PLP yeast: 7%; HCMV inh: inconclusive; Marburg entry inh: inconclusive

How did Cc1ccc(/C=N/n2c(COc3ccccc3)n[nH]c2=S)o1 do in these assays?
FMDV antiviral: -9%; HCV inh: 7%; SARS PLP yeast: 0%; HCMV inh: -90*

How did O=C(NC1CC1)c1ccc2c(c1)ncn2C1CCCC1 do in these assays?
FMDV antiviral: 61%; LASV entry inh: 21%; HCV inh: 3%; SARS PLP yeast: 6%; HCMV inh: -8; Marburg entry inh: 11%

What do the screens show for `CCOC(=O)c1c(NC(=O)CN(CC)CC)sc2c1CCC2`?
LASV entry inh: -27%; HCV inh: inconclusive; SARS PLP yeast: -11%; HCMV inh: 76; Marburg entry inh: -27%

What do the screens show for `COC(=O)Cn1cc(/C=N/NC(=O)COc2cccc3cccnc23)c2ccccc21`?
FMDV antiviral: -14%; LASV entry inh: 1%; HCV inh: 2%; SARS PLP yeast: 20%; HCMV inh: -70*; Marburg entry inh: -2%

How did Cc1ccccc1Cn1nc(C)c(NC(=O)c2noc3c2CCc2ccccc2-3)c1C do in these assays?
FMDV antiviral: inconclusive; HCV inh: inconclusive; SARS PLP yeast: -12%; HCMV inh: -24; Marburg entry inh: 0%

How did CCS(=O)(=O)c1ncc(Cl)c(C(=O)N2CCN(c3ccc(OC)cc3)CC2)n1 do in these assays?
FMDV antiviral: 32µM*; LASV entry inh: inconclusive; HCMV inh: -99*; Marburg entry inh: inconclusive

How did Cc1cc(C)cc(N(C(=O)CNS(=O)(=O)c2ccccc2)C(C(=O)NCc2ccccc2)c2ccc(C)o2)c1 (stereo not given) do in these assays?
FMDV antiviral: -10%; LASV entry inh: 12µM*; HCV inh: 23%; SARS PLP yeast: 12%; HCMV inh: 2; Marburg entry inh: inconclusive

Results for COc1ccc(CCN2CN(S(=O)(=O)c3ccccc3)c3nc4ccccc4nc32)cc1OC ?
FMDV antiviral: -11%; LASV entry inh: -4%; HCV inh: inconclusive; SARS PLP yeast: -9%; HCMV inh: -66*; Marburg entry inh: -26%

How did CCCOc1ccc(NC(=O)CC2C(=O)N(c3ccc(Cl)cc3)C(=O)N2CCc2ccncc2)cc1 (stereo not given) do in these assays?
FMDV antiviral: 12%; LASV entry inh: 25%[46.1 µM]; HCMV inh: -16

Results for CCCCNCC(=O)Nc1ccc(NC(=O)CNCCCC)cc1 ?
FMDV antiviral: -13%; LASV entry inh: -17%; HCV inh: inconclusive; SARS PLP yeast: 6%; HCMV inh: -4; Marburg entry inh: 10µM*

How did Cc1c(Cc2ccccc2)c(=O)oc2cc(OCC(=O)N[C@@H](Cc3ccccc3)C(=O)O)ccc12 do in these assays?
FMDV antiviral: -9%; HCV inh: 13%; SARS PLP yeast: -2%; HCMV inh: 13

Results for O=C(N/N=C/c1cc([N+](=O)[O-])ccc1O)c1ccc2c(c1)OCCO2 ?
FMDV antiviral: 6%; LASV entry inh: inconclusive; HCV inh: inconclusive; SARS PLP yeast: inconclusive; HCMV inh: 25; Marburg entry inh: inconclusive

How did COc1ccc(-c2csc3ncnc(NCCCO)c23)cc1 do in these assays?
FMDV antiviral: inconclusive; LASV entry inh: 8%[46.1 µM]; HCV inh: inconclusive; SARS PLP yeast: 19%; HCMV inh: -68*; Marburg entry inh: inconclusive

What do the screens show for `O=C1c2ccccc2C(=O)C1c1ccc2ccccc2n1`?
FMDV antiviral: inconclusive; LASV entry inh: 5.8µM*; HCV inh: 9%; SARS PLP yeast: -7%; HCMV inh: -30; Marburg entry inh: inconclusive

How did CCc1ccc(C2=NNC(=Nc3cccc(S(=O)(=O)N(C)C)c3)SC2)cc1 do in these assays?
FMDV antiviral: -7%; LASV entry inh: inconclusive; HCV inh: 4.5µM*; SARS PLP yeast: -10%; HCMV inh: -99*; Marburg entry inh: inconclusive

Results for Cc1cc(C)c2nc(C(F)(F)F)nc(N3CCN(C(=O)c4ccco4)CC3)c2c1 ?
FMDV antiviral: inconclusive; LASV entry inh: -12%; HCV inh: 13µM*; HCMV inh: inconclusive; Marburg entry inh: 0%

Results for Cc1nc2ccc(S(=O)(=O)N(C)CC(=O)Nc3ccc(C(C)C)cc3)cc2s1 ?
FMDV antiviral: -2%; LASV entry inh: 0%[46.1 µM]; HCMV inh: -60*; Marburg entry inh: -7%[46.1 µM]

How did O=C(N/N=C/c1ccccn1)c1ccc(Br)o1 do in these assays?
FMDV antiviral: 48%; LASV entry inh: -13%; HCV inh: 5%; SARS PLP yeast: -11%; HCMV inh: 52; Marburg entry inh: -25%

What do the screens show for `O=C(Oc1ccc(Cl)c2cccnc12)N1CCCCCC1`?
FMDV antiviral: -11%; LASV entry inh: 18%; HCV inh: -25%; SARS PLP yeast: -7%; HCMV inh: -100*; Marburg entry inh: 20%

What do the screens show for `COC1=C(OC)CC2=C(CCN=C2/C(=N\O)C2CCC(OC)C(OC)C2)C1` (stereo not given)?
Marburg entry inh: -4%[46.1 µM]

How did CCN(CC)c1ccc2c(cc1=O)[C@@H](NC)CCc1cc(OC)c(OC)c(OC)c1-2 do in these assays?
FMDV antiviral: -1%; LASV entry inh: 1.1µM*; HCV inh: 0%; SARS PLP yeast: 0%; HCMV inh: -92*; Marburg entry inh: 4µM*

How did COc1ccc(CCNC(=O)c2ccc(Cn3c(=O)c4cccn4c4cccnc43)cc2)cc1OC do in these assays?
FMDV antiviral: -7%; LASV entry inh: 22%[46.1 µM]; HCMV inh: 5

What do the screens show for `C[C@H](C(=O)N[C@H](CO)c1ccccc1)N1Cc2ccc(N3CCOCC3)nc2C1=O`?
HCMV inh: -5
